Assay results taken from the supplement of paper PMC11732987, “Enantioselective OTUD7B fragment discovery through chemoproteomics screening and high-throughput optimisation” (Communications Chemistry, 2025).

Key:
Test in all cases: log2 ratio of Biotin-Ahx-Ub-VS probe labelling (fragment/DMSO); higher = less target engagement (more negative = stronger competition), active = hit call of the paper (q ≤ 0.05, log2 ratio ≤ -1)
Details in all cases: compound concentration: 200 uM; treatment time: 3 h
ALG13 = target: T1, ALG13 (UniProt Q9NP73)
T1 sequence (whole entry): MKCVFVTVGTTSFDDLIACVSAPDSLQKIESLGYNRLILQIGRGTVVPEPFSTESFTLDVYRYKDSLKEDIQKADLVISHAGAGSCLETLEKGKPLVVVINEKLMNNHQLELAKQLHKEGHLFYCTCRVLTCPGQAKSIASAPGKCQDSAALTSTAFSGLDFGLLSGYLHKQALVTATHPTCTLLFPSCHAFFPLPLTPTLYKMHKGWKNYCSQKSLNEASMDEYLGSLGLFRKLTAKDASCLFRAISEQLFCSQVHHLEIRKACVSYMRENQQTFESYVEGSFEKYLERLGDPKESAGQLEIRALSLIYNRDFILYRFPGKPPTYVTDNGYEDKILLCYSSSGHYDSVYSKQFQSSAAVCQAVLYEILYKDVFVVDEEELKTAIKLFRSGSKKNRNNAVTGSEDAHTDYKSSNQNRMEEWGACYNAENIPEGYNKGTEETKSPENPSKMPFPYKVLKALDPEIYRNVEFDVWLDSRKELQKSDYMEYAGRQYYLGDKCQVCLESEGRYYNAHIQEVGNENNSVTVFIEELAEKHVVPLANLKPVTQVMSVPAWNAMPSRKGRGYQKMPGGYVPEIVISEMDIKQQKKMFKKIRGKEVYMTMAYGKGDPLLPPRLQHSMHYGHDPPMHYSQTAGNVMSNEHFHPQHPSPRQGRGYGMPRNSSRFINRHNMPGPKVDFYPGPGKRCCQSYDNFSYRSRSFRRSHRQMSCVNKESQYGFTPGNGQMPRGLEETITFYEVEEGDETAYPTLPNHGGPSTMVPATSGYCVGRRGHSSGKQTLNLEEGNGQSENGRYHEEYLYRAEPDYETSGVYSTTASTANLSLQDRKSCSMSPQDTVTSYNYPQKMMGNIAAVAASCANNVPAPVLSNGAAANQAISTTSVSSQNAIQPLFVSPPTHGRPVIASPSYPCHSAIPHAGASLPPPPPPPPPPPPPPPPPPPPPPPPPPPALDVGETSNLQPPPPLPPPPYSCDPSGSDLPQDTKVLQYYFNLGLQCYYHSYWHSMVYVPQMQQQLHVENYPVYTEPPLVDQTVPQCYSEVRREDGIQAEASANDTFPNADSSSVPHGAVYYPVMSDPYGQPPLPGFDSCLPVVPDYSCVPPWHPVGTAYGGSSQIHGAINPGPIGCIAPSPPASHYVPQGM
Summary of the method: (§1)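 HEK293T lysate, 495 µg per sample in Tris/CHAPS/IGEPAL buffer with protease inhibitors, was treated in triplicate with fragment at 200 µM or vehicle for 3 h and then with Biotin-Ahx-Ub-VS at 0.5 µM final for 1 h. Labelled DUBs were NeutrAvidin-enriched, digested with LysC and trypsin, and run by diaPASEF LC-MS/MS. Spectronaut label-free quantities were global-median-normalised, and values are average log2 fragment/vehicle ratios by unpaired t-test on proteins with ≥2 unique peptides.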

ATXN3 = ATXN3 (UniProt P54252)
Summary of the method: as §1

BAP1 = target: T2, BAP1 (UniProt Q92560)
T2 sequence (whole entry): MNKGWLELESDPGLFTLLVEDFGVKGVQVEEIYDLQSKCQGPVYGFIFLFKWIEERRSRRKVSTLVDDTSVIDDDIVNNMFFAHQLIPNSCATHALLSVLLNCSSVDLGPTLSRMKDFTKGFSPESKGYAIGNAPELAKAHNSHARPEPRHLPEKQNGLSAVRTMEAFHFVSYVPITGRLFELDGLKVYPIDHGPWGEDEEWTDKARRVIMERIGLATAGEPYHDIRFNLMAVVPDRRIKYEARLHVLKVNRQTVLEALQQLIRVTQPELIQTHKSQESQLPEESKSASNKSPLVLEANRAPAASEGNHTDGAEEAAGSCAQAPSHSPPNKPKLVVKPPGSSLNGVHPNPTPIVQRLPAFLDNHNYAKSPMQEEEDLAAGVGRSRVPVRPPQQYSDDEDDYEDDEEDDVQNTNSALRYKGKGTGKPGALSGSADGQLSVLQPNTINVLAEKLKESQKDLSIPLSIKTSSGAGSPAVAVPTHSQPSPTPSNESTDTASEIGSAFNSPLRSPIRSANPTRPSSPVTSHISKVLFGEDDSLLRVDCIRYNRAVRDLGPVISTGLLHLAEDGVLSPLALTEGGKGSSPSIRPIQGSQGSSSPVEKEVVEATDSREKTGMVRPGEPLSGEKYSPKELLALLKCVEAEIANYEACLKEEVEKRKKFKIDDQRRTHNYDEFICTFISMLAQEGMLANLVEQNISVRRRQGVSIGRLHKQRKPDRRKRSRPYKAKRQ
Summary of the method: as §1

EIF3F = EIF3F (UniProt O00303)
Summary of the method: as §1

EIF3H = EIF3H (UniProt O15372)
Summary of the method: as §1

FAM105A = target: T3, FAM105A (UniProt Q9NUU6)
T3 sequence (whole entry): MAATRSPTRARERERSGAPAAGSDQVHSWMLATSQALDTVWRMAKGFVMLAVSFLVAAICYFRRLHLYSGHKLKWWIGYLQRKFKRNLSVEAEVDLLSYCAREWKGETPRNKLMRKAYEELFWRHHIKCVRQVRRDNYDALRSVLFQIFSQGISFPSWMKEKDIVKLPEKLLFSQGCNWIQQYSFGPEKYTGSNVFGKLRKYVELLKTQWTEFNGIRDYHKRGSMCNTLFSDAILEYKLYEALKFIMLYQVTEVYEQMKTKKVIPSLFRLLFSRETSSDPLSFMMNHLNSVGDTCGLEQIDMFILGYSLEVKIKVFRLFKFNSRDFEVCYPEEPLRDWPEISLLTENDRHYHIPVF
Summary of the method: as §1

OTUB1 = OTUB1 (UniProt Q96FW1)
Summary of the method: as §1

OTUD4 = target: T4, OTUD4 (UniProt Q01804)
T4 sequence (whole entry): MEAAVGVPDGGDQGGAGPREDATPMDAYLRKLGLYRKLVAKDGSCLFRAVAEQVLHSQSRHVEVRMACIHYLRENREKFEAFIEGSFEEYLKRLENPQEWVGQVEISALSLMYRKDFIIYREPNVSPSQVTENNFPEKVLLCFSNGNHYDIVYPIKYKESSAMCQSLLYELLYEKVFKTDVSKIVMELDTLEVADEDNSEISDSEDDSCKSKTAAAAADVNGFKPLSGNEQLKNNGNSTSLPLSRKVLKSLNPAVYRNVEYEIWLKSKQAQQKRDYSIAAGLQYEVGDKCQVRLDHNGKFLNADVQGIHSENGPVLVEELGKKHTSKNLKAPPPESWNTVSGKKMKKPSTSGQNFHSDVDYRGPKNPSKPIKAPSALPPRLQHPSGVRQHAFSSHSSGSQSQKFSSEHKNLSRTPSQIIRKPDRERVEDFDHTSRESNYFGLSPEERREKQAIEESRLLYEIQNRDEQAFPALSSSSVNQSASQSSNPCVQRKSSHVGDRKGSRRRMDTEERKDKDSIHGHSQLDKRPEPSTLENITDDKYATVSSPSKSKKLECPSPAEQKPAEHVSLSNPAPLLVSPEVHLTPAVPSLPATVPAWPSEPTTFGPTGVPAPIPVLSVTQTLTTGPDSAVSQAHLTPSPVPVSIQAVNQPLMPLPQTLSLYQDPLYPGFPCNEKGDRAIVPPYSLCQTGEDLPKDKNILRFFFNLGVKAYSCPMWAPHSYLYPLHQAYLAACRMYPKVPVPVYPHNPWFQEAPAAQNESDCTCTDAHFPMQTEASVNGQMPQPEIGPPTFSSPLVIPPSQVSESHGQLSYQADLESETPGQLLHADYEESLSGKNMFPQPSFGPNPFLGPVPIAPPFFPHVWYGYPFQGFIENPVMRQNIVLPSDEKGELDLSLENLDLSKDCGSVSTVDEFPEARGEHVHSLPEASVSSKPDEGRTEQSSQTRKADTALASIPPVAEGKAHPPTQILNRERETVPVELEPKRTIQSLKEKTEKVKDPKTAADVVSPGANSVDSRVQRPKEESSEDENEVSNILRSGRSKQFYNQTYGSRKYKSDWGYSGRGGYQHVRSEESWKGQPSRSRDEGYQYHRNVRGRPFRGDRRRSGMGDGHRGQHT
Summary of the method: as §1

OTUD5 = target: T5, OTUD5 (UniProt Q96G74)
T5 sequence (whole entry): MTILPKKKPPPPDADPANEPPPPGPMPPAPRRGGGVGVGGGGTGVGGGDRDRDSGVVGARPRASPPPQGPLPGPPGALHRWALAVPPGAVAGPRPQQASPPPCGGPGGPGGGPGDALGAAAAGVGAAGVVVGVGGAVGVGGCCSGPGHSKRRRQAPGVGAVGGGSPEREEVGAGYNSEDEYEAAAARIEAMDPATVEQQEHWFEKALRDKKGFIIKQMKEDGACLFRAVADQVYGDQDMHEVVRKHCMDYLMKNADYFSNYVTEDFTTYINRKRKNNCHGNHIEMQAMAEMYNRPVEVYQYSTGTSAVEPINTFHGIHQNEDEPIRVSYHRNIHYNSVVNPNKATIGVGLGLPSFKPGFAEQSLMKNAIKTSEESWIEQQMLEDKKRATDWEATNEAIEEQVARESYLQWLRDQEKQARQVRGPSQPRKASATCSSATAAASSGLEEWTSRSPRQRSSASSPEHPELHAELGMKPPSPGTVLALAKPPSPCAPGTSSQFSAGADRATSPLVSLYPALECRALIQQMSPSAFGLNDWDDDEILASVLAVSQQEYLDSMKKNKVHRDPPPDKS
Summary of the method: as §1

Measured: log2 ratio of Biotin-Ahx-Ub-VS probe labelling

EIF3F, sequence (O00303 whole entry): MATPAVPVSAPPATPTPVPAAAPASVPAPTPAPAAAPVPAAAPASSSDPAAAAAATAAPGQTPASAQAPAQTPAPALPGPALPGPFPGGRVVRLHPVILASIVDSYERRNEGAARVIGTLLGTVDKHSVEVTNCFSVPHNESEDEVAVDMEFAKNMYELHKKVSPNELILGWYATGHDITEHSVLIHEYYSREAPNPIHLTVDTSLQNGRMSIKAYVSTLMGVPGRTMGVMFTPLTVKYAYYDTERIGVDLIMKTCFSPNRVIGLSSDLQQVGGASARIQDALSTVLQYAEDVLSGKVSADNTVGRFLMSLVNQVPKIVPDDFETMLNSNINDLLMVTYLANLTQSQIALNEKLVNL
OTUB1, sequence (Q96FW1 whole entry): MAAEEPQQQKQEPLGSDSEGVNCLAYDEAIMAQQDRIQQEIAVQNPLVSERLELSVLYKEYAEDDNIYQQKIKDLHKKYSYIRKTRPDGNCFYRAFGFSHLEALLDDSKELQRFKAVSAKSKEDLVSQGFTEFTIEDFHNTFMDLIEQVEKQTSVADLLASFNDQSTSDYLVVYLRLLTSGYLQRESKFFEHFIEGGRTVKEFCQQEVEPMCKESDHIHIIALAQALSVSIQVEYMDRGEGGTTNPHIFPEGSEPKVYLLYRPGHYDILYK
ATXN3, sequence (P54252 whole entry): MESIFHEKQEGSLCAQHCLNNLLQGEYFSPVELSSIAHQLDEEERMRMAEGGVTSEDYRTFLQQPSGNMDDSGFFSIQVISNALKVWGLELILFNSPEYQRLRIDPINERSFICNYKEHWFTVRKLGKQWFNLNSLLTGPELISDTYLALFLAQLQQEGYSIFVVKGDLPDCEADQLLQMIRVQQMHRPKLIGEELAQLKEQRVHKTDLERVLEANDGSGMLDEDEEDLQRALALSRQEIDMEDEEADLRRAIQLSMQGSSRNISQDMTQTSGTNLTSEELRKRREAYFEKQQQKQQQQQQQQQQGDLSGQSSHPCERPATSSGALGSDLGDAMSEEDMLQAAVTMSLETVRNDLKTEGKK
EIF3H, sequence (O15372 whole entry): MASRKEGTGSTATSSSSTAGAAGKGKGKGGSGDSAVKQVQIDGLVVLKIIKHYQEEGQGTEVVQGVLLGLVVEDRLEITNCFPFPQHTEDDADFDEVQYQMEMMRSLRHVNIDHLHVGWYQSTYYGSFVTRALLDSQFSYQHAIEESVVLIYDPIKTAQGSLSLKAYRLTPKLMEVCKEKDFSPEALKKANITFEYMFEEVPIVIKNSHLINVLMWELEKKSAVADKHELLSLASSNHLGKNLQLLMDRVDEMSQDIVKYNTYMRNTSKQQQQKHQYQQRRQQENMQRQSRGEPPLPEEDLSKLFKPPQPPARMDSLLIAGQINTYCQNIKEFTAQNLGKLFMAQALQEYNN

Cc1noc(C)c1CNC(=O)CCl
active: BAP1 -2.03
inactive: ALG13 -0.968 | ATXN3 -0.884 | EIF3F -0.561 | EIF3H 0.0244 | FAM105A 0.341 | OTUB1 -0.618 | OTUD4 -0.737 | OTUD5 -0.764
